Assay outcomes (PubChem BioAssay)
ATXN2 expr inh = Primary qHTS for Inhibitors of ATXN expression; 360,000 compounds, 0.72% hits; Potency, µM (top dose mostly 57 µM), without a hit: top-dose activity change, negative = inhibition, most hits filed as inhibitors; HEK-293 ATXN2-luciferase reporter, luminescence, 24 h; AID 1745845, 2022; also: % is scaled to controls: 0 for no effect and ±100 for the full control effect; nearly all actives have a fitted effect of over 55% in size
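ATXN2-luciferase reporter cells (luciferase flanked by upstream and downstream ATXN2 gene portions) were treated 24 h at 37 °C with compounds at up to 57 uM. SteadyGlo luminescence gave expression; GF-AFC fluorescence gave viability.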
TDP1 cell CPT = qHTS for Inhibitors of human tyrosyl-DNA phosphodiesterase 1 (TDP1): qHTS in cells in presence of CPT | chicken DT40 Tdp1-/-;hTDP1 cells + 20 nM CPT, ATP luminescence, 48 h | Potency, µM (titrated, usually from 46.2 µM), for the others: top-dose activity change, negative = growth inhibition, actives largely listed as inhibitors | 420,000 compounds, 12% hits | AID 686979, 2013; also: % is scaled to controls: 0 for no effect and ±100 for the full control effect; nearly all actives have a fitted effect of over 55% in size
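Chicken DT40 Tdp1-/- cells stably complemented with human TDP1 were seeded at 400 cells/well in medium containing 20 nM camptothecin, exposed to pin-transferred compounds, and grown at 37 °C for at least 48 hr. Viability was read as ATP luminescence.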
TGFb SMAD3 inh = qHTS for Inhibitors of TGF-b. HepG2 CAGA-GFP TGF-b/SMAD3 reporter, GFP fluorescence, 18 h; TGF-beta stimulated, 500 pg/mL final. Potency, µM (top dose mostly 46.1 µM), for the others: at the highest dose activity, negative = inhibition, actives largely listed as inhibitors. 410,000 compounds, 1.2% hits; also: % is scaled to controls: 0 for no effect and ±100 for the full control effect; nearly all actives have a fitted effect of over 65% in size
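TGF-beta reporter screen: HEPG2 CAGA-GFP, 1% FBS, 500 pg/mL TGF-beta final, 18 h; per-cell GFP summed per well; curves fitted and categorized by class.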
ATXN viability = Viability Counterscreen for Primary qHTS for Inhibitors of ATXN expression; S2 cells (HEK-293 line with an ATXN2-luciferase reporter) viability, CellTiter-Fluor protease fluorescence, 24 h; Potency, µM (series often up to 56.7 µM), most hits filed as cytotoxic; 400,000 compounds, 0.49% hits; AID 651635, 2014; also: nearly all actives have a fitted effect of over 40% in size
HepG2 viability = qHTS for Inhibitors of TGF-b: Cytotox Counterscreen | HepG2 CAGA-GFP viability, ATP luminescence, 18 h | Potency, µM (series often up to 46.1 µM), for inactives: at the highest dose activity change, negative = cytotoxicity, hits mostly cytotoxic | 410,000 compounds, 0.76% hits | AID 588856, 2011
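CellTiter-Glo luminescence gave cytotoxicity after 18 hours at 37 degrees C. The cells were HepG2 CAGA-GFP in 1% FBS DMEM, stimulated with 500 pg/mL TGF-beta after compound addition. %Activity was normalised to no-cell wells (complete cell-killing) and DMSO (no toxicity), and curves were fitted and classified.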
TDP1 cell noCPT = qHTS for Inhibitors of human tyrosyl-DNA phosphodiesterase 1 (TDP1): qHTS in cells in absence of CPT; DT40 Tdp1-/- hTDP1 cells, no CPT, ATP luminescence, 48 h; Potency, µM (titrated, usually from 46.2 µM), for the others: top-dose activity change, negative = growth inhibition, most hits filed as inhibitors; 420,000 compounds, 15% hits; AID 686978, 2013; also: % is scaled to controls: 0 for no effect and ±100 for the full control effect; nearly all actives have a fitted effect of over 55% in size
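Stably hTDP1-transfected Tdp1-null chicken DT40 cells were treated with library compounds minus camptothecin and grown for at least 48 hr at 37 °C, after which cellular ATP was quantified by luminescence.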
Starred values were filed as active, the others as inactive; i = inactive; ? = inconclusive; . = no result shown; ! = not confirmed by another sample; [ ] = dose if it differs, or a comment. Hits are enriched below; roughly 17% of the tested compounds scored in any of these assays. Calls follow the shape of the dose curve; as a rule, active = well fitted curve in the direction sought with a large enough effect; inconclusive = small, poorly fitted or top-dose-only effect, or another doubt; inactive = no such curve, though single readings can be large; an effect the other way counts as inactive or inconclusive. Potency is read from the fitted curve at half-maximal effect.

SMILES | ATXN2 expr inh | TDP1 cell CPT | TGFb SMAD3 inh | ATXN viability | HepG2 viability | TDP1 cell noCPT
Cn1nc(-c2ccc(Cl)cc2)c2cc(C(=O)N3CCOCC3)sc21 | -10% | ? | 2% | i | -5% | 21µM*
COc1ccc(N(CC(=O)NCCc2ccccc2)S(=O)(=O)c2ccccc2)c(OC)c1 | 14% | 21µM* | ? | i | -41% | 21µM*
CCNc1c(NS(=O)(=O)c2ccc(OC)cc2)c(=O)oc2ccccc12 | 5% | ? | -1% | ? | -3% | ?
CC(Oc1ccc(S(=O)(=O)N2CCCC2)cc1[N+](=O)[O-])C(=O)NC1(C#N)CCCCC1 (centres undefined) | -14% | -30% | -14% | i | -39% | ?
O=c1ccn(C2CCCO2)c(=O)[nH]1 (centres undefined) | -18% | -29% | -7% | i | -18% | 15µM*
COc1cnc(-c2ccccn2)nc1Sc1c(Cl)cccc1Cl | ? | 0.65µM* | -6% | ? | -40% | 0.92µM*
OC(c1cccnc1)c1nc(-c2cccc(F)c2)cs1 (centres undefined) | 10% | ? | 1% | i | 0% | ?
CC(C)C[C@@H]1CN(CCCC[C@H]2CNC(=O)C(=O)N2CCC2CCCCC2)C(=O)C(=O)N1Cc1ccccc1 | 9% | 3% | . | i | . | -3%
O=C(Nc1ccccc1)c1cn2ccccc2n1 | 11µM* | ? | 2% | i | -44% | -9%
Cc1ccc(-c2nnn(CC(=O)N3C(C)CCCC3C)n2)cc1 (centres undefined) | -9% | 4% | 0% | i | -1% | -2%
Cc1cccc(CNC(=O)c2cccc(NC(=O)N3CCSc4ncccc43)c2)c1 | . | 15µM* | -11% | . | -3% | ?
CC1(C(=O)NS(=O)(=O)c2ccc3ccccc3c2)CCN1C(=O)CC1CCCCC1 (centres undefined) | 16% | -3% | 10% | i | 17% | 10%
COCCOC(=O)c1c(C)n(S(=O)(=O)c2ccc(C)cc2)c2ccc(NS(=O)(=O)c3ccc(C)cc3)cc12 | 11% | ? | -6% | ? | -4% | ?
S=C(NCCc1ccccc1)Nc1ccccn1 | 68% | 6.5µM* | -7% | i | -18% | 18µM*
C=CCS(=O)(=O)c1nc2ccccc2s1 | ? | 16µM* | 18µM* | . | 10µM* | 21µM*
COc1ccc(Oc2ccc(C(F)(F)F)cc2NC(=O)CC(CC(=O)O)c2ccccc2)cc1 (centres undefined) | 2% | -6% | 0% | i | -3% | -2%
O=C(NC(=O)c1ccc(Cl)cc1)OC1CCCCC1 | 46% | 1% | -6% | i | -2% | 8%
COc1ccc(NC(=O)C(=O)NCC2(c3ccc(OC)c(OC)c3)CCCC2)cc1 | 14% | -28% | 0% | i | 10% | ?
COC(=O)c1scc(-c2ccc(C)cc2)c1S(=O)(=O)Nc1ccc(N(C)C)cc1 | 2% | 16µM* | 1% | i | -13% | 15µM*
O=C(C[n+]1ccc(/C=C/c2ccccc2)cc1)c1ccc2c(c1)OCCO2 | -12% | ? | -17% | i | -32% | 9.2µM*
CCc1ccc2[nH]c(=O)c(CN(Cc3ccccc3)Cc3nnnn3Cc3ccccc3)cc2c1 | . | ? | -11% | . | -3% | ?
COc1ccc(Nc2nc(Nc3ccc(OC)cc3OC)nc(N3CCN(C)CC3)n2)c(OC)c1 | -17% | ? | 21% | . | 19% | 16µM*
Cc1cccc(NC(=O)c2cc(-c3cccnc3)nc3c(C)cccc23)n1 | -29% | ? | ? | ? | -39% | 15µM*
COc1ccc2[nH]c3c(c2c1)CCN1C(=O)N([C@@H](C)C(=O)NCc2ccc(C)cc2)C(=O)[C@]31C | -8% | -22% | -13% | i | -29% | ?
COC(=O)[C@]12CCCCC=C1N(Cc1ccc(Cl)cc1Cl)C(=O)[C@H](CC(=O)NCCCCc1ccccc1)C2 | -33% | ? | . | ? | . | ?
SMILES | ATXN2 expr inh | TDP1 cell CPT | TGFb SMAD3 inh | ATXN viability | HepG2 viability | TDP1 cell noCPT
O=C(O)COCCN1CCN(C(c2ccccc2)c2ccc(Cl)cc2)CC1 (centres undefined) | -2% | ? | -5% | i | -23% | 15µM*!
Cc1cc(C(=O)O)c(C)n1-c1ccccc1 | -3% | -14% | -15% | i | -10% | -15%
O=C(c1nc(-c2ccc(Cl)cc2)n2c1CCCCC2)N1CCN(c2ccccc2)CC1 | -4% | ? | -15% | i | 2% | 21µM*
O=C(Cc1cccc2ccccc12)NCC(=O)N1CCN(Cc2cccc(C(F)(F)F)c2)CC1 | . | 10µM* | 11µM* | i | -36% | 10µM*
CCOc1ccc(N=Cc2c(O)c3ccccc3oc2=O)cc1 | -2% | 5% | -25% | i | -13% | -6%
CCN(CC)c1cc(C)c2cc(NC(=O)/C=C/c3ccc(C)cc3)ccc2n1 | -18% | 5.8µM* | -2% | i | -44% | 5.2µM*
Cc1ccc(NC(=O)CN(C)CC(=O)Nc2sc3c(c2C(N)=O)CCC3)cc1 | ? | ? | ? | i | -19% | ?
Cc1ccc(CSc2nc3c(cc2C#N)CCC3)cc1 | 6% | -9% | 7% | i | 6% | -2%
COc1cccc(-n2c(SCC(=O)N3CCCCC3)nc3c([nH]c4ccccc43)c2=O)c1 | 1% | ? | -6% | i | 2% | 21µM*
O=C(CCS(=O)(=O)c1nc(-c2ccc3c(c2)OCO3)cc(C(F)(F)F)n1)Nc1ccccc1F | . | 7.3µM* | ? | . | -66% | 8.2µM*
O=C(COc1ccccc1)Nc1nnc2n1CCS2 | . | -1% | -3% | . | -15% | 0%
N#C/C(=N\Nc1ccc(S(=O)(=O)N2CCOCC2)cc1)C(N)=S | 16% | ? | -22% | ? | -10% | ?
Cc1nc2ccccc2c(=O)n1C1CCCCCC1 | 0% | ? | -2% | i | -1% | ?
